Design in all cases: species or system human, MV4-11 + K-562 + COLO205 + SK-N-BE2 + OVCAR-8
One experiment deals with ADRBK1. The settings on record: read-out: apparent Kd; compound concentrations: 100 nM and 1000 nM (sheet 'Samples'), CATDS: 0.15222698888400599; n = 1.
A further experiment relates to CSNK1G1. To be noted: read-out: apparent Kd; compound concentrations: 100 nM and 1000 nM (sheet 'Samples'), CATDS: 0.16245140586904; n = 1.
The next experiment concerns NQO2. To be noted: read-out: apparent Kd; compound concentrations: 100 nM and 1000 nM (sheet 'Samples'), CATDS: 0.164283529908442; n = 1.
The subject of the next experiment is PDXK. To be noted: read-out: apparent Kd; compound concentrations: 100 nM and 1000 nM (sheet 'Samples'), CATDS: 0.18883200846926201; n = 1.
In the next experiment the test system is TP53RK. The settings on record: read-out: apparent Kd; compound concentrations: 100 nM and 1000 nM (sheet 'Samples'), CATDS: 0.1506883600127; n = 1.
A further experiment concerns VDAC3. To be noted: read-out: apparent Kd, compound concentrations: 100 nM and 1000 nM (sheet 'Samples'), n = 1.
The next experiment has as its system AKT1. The settings on record: read-out: apparent Kd, n = 1.
Another experiment concerns AKT2. The settings on record: read-out: apparent Kd; compound concentrations:100 nM and 1000 nM (sheet 'Samples'); n = 1.
A further experiment deals with AKT3. To be noted: read-out: apparent Kd; compound concentrations:100 nM and 1000 nM (sheet 'Samples'); n = 1.
A further experiment relates to ATM. To be noted: read-out: apparent Kd; compound concentrations:100 nM and 1000 nM (sheet 'Samples'); n = 1.
In another experiment the test system is CAMK4. To be noted: read-out: apparent Kd; compound concentrations:100 nM and 1000 nM (sheet 'Samples'); n = 1.
The next experiment concerns JAK2. The settings on record: read-out: apparent Kd; compound concentrations:100 nM and 1000 nM (sheet 'Samples'); n = 1.
The next experiment concerns MAP2K1. To be noted: read-out: apparent Kd, n = 1.
For the next experiment, the system named is NQO1. To be noted: read-out: apparent Kd, n = 1.
A further experiment deals with PRKCD. To be noted: read-out: apparent Kd, n = 1.
Another experiment deals with PRKCQ. To be noted: read-out: apparent Kd; compound concentrations: 100 nM and 1000 nM (sheet 'Samples'), CATDS: 0.49835750263786499; n = 1.
A further experiment has as its system PRKCZ. To be noted: read-out: apparent Kd; compound concentrations:100 nM and 1000 nM (sheet 'Samples'); n = 1.
The next experiment relates to RIOK2. The settings on record: read-out: apparent Kd; compound concentrations:100 nM and 1000 nM (sheet 'Samples'); n = 1.
The test system of a further experiment is TTN. The settings on record: read-out: apparent Kd; compound concentrations:100 nM and 1000 nM (sheet 'Samples'); n = 1.
The next experiment has as its system CDC42. To be noted: read-out: apparent Kd; compound concentrations: 100 nM and 1000 nM (sheet 'Samples'), CATDS: 5.0343094610780299E-2; n = 1.
A further experiment deals with DYNC1LI1. The settings on record: read-out: apparent Kd; compound concentrations: 100 nM and 1000 nM (sheet 'Samples'), CATDS: 4.8109196484876701E-2; n = 1.
Another experiment relates to ERBB3. The settings on record: read-out: apparent Kd; compound concentrations: 100 nM and 1000 nM (sheet 'Samples'), CATDS: 4.7313636214179999E-2; n = 1.
Another experiment has as its system GARS. To be noted: read-out: apparent Kd; compound concentrations: 100 nM and 1000 nM (sheet 'Samples'), CATDS: 4.5585082575177599E-2; n = 1.
For the next experiment, the system named is GSK3A. To be noted: read-out: apparent Kd; compound concentrations: 100 nM and 1000 nM (sheet 'Samples'), CATDS: 8.5551067641828404E-2; n = 1.
For a further experiment, the system named is GSK3B. To be noted: read-out: apparent Kd; compound concentrations: 100 nM and 1000 nM (sheet 'Samples'), CATDS: 0.10546569208605799; n = 1.
The test system of another experiment is HSP90B1. To be noted: read-out: apparent Kd; compound concentrations: 100 nM and 1000 nM (sheet 'Samples'), CATDS: 4.7547071429497198E-2; n = 1.
In a further experiment the test system is MAP2K2. The settings on record: read-out: apparent Kd; compound concentrations: 100 nM and 1000 nM (sheet 'Samples'), CATDS: 4.6529537247477E-2; n = 1.
The next experiment deals with MDN1. The settings on record: read-out: apparent Kd; compound concentrations: 100 nM and 1000 nM (sheet 'Samples'), CATDS: 4.19866133995229E-2; n = 1.
In a further experiment the test system is MYLK3. To be noted: read-out: apparent Kd; compound concentrations: 100 nM and 1000 nM (sheet 'Samples'), CATDS: 4.95763825338097E-2; n = 1.
For a further experiment, the system named is NNT. To be noted: read-out: apparent Kd; compound concentrations: 100 nM and 1000 nM (sheet 'Samples'), CATDS: 4.95392498935424E-2; n = 1.
Another experiment deals with OPA1. To be noted: read-out: apparent Kd; compound concentrations: 100 nM and 1000 nM (sheet 'Samples'), CATDS: 4.33362445952395E-2; n = 1.
In the next experiment the test system is PGK1. To be noted: read-out: apparent Kd; compound concentrations: 100 nM and 1000 nM (sheet 'Samples'), CATDS: 0.623413247361988; n = 1.
The next experiment deals with PRKCA. The settings on record: read-out: apparent Kd; compound concentrations: 100 nM and 1000 nM (sheet 'Samples'), CATDS: 4.05038047397221E-2; n = 1.
Another experiment deals with TNIK. The settings on record: read-out: apparent Kd; compound concentrations: 100 nM and 1000 nM (sheet 'Samples'), CATDS: 4.3236885400500899E-2; n = 1.
[1] abbreviates: compound concentrations:100 nM and 1000 nM (sheet 'Samples').

Where two headings read alike, the source gives them in different places.

Regarding `CCn1cnc2c(N)ncnc21` [GW345098X], the potency estimated from few doses in the experiment with ADRBK1 is 2400 nM; with CSNK1G1, 2080 nM; in the experiment on NQO2 it was 2040 nM; in the experiment with PDXK, 1560 nM; in the experiment on TP53RK it was 2450 nM; in the experiment with VDAC3 (CATDS: 0.190251033630114) it was 1540 nM.

Regarding `NCC1CCC(CNc2nc(NCc3ccccc3OC(F)(F)F)ncc2[N+](=O)[O-])CC1` (stereo not drawn) [BIRZ0518XX], the potency estimated from few doses in the experiment with AKT1 (setting [1]) is 1960 nM; in the experiment on AKT2 it was 1970 nM; with AKT3, 1210 nM; with ATM, 249 nM; in the experiment with CAMK4, 1110 nM; in the experiment with JAK2, 517 nM. Also, the potency estimated from few doses with MAP2K1 (setting [1]) is 2280 nM; in the experiment on NQO1 (setting [1]), 1290 nM; in the experiment with PRKCD (setting [1]) it was 648 nM; with PRKCQ it was 40.3 nM; in the experiment with PRKCZ, 2020 nM; in the experiment with RIOK2, 1910 nM. In addition, the potency estimated from few doses with TTN is 1030 nM.

Take `Cn1cc(C2=C(c3cn(C)c4c(N)cccc34)C(=O)NC2=O)c2ccccc21` [RO0317482-000]: the potency estimated from few doses in the experiment on AKT1 (compound concentrations: 100 nM and 1000 nM (sheet 'Samples'), CATDS: 4.4101078523111903E-2) was 1790 nM; in the experiment on CDC42, 1310 nM; in the experiment with DYNC1LI1 it was 1450 nM; in the experiment on ERBB3 it was 1510 nM; in the experiment on GARS, 1650 nM; in the experiment on GSK3A, 484 nM. Further, the potency estimated from few doses was 343 nM in the experiment on GSK3B; 1490 nM in the experiment with HSP90B1; 1960 nM in the experiment on MAP2K1 (compound concentrations: 100 nM and 1000 nM (sheet 'Samples'), CATDS: 4.25622085031407E-2); 1570 nM in the experiment on MAP2K2; 2030 nM in the experiment on MDN1; 1360 nM in the experiment on MYLK3. The potency estimated from few doses is 1360 nM in the experiment on NNT; 1530 nM with NQO1 (compound concentrations: 100 nM and 1000 nM (sheet 'Samples'), CATDS: 4.7041069195994198E-2); 1870 nM in the experiment on OPA1; 20.4 nM with PGK1; 2240 nM in the experiment with PRKCA; 2330 nM with PRKCD (compound concentrations: 100 nM and 1000 nM (sheet 'Samples'), CATDS: 3.9953874898385103E-2). The potency estimated from few doses in the experiment with TNIK was 1880 nM; in the experiment with VDAC3 (CATDS: 4.2633905781269299E-2) it was 1950 nM.

The values are drawn from publication PMC11062922 (Nature Chemical Biology, 2023).
